Results from PubChem BioAssay AID1159580 (chemical genetic matrix, 2015).
Values joined by “and” are separate entries in the source; they are usually repeats but may differ in a detail not shown here. Equal values may be shown once. Out of some 5,500 compounds screened, about 2,000 (36%) were called active. Roughly 18% stayed inconclusive and do not appear here. Cut-off read from the data, not from the text of the source: active = normalized growth mostly below about 0.91 (no sharp cut-off); inconclusive = no clear call, values can overlap the other calls; inactive = mostly above about 0.92. Some of the results follow.

Test: chemical genetic growth profiling, strain panel (AID 1159580);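 note: tested at 20 µM; growth read once vehicle control cultures reached saturation at 30 °C; 1 = growth at the plate median or of vehicle wells; lower values mean less growth of the strain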
Conditions: S. cerevisiae deletion strains, growth OD

Measured: normalized growth

CCC(N)C(O)c1ccc(O)c(O)c1 (configuration not stated)
inactive: locus YAL013W, strain DEP1, active compounds read low 1.02 | locus YAL021C, strain ccr4, active compounds read low 1 | locus YAL026C, strain drs2, active compounds read low 0.987 | locus YAL030W, strain snc1, active compounds read low 0.986 | locus YBL061C, strain skt5, active compounds read low 0.99 | locus YBR009C, strain hhf1, active compounds read low 0.986 | locus YBR021W, strain FUR4, active compounds read low 0.995 | locus YBR023C, strain chs3, active compounds read low 0.994 | locus YBR171W, strain sec66, active compounds read low 0.976 | locus YBR229C, strain ROT2, active compounds read low 1.02 | locus YBR231C, strain swc5, active compounds read low 0.984 | locus YBR279W, strain paf1, active compounds read low 0.991 | locus YCL011C, strain gbp2, active compounds read low 0.996 | locus YCL016C, strain dcc1, active compounds read low 0.998 | locus YCL029C, strain bik1, active compounds read low 0.992 | locus YCL061C, strain MRC1, active compounds read low 0.991 | locus YCL069W, strain vba3, active compounds read low 1 | locus YCR088W, strain abp1, active compounds read low 0.997 | locus YDL005C, strain med2, active compounds read low 0.993 | locus YDL035C, strain GPR1, active compounds read low 1.02 | locus YDL040C, strain nat1, active compounds read low 0.99 | locus YDL074C, strain BRE1, active compounds read low 1 | locus YDL101C, strain DUN1, active compounds read low 1.01 | locus YDL134C, strain PPH21, active compounds read low 1 | locus YDL185W, strain tfp1, active compounds read low 0.968 | locus YDL192W, strain arf1, active compounds read low 0.998 | locus YDR001C, strain nth1, active compounds read low 0.99 | locus YDR069C, strain doa4, active compounds read low 0.981 | locus YDR101C, strain arx1, active compounds read low 0.995 | locus YDR137W, strain rgp1, active compounds read low 1.02 | locus YDR150W, strain NUM1, active compounds read low 1.02 | locus YDR159W, strain sac3, active compounds read low 0.965 | locus YDR162C, strain NBP2, active compounds read low 1.02 | locus YDR195W, strain ref2 0.931 | locus YDR297W, strain sur2, active compounds read low 0.991 | locus YDR318W, strain mcm21, active compounds read low 0.977 | locus YDR334W, strain swr1, active compounds read low 0.994 | locus YDR335W, strain msn5, active compounds read low 0.993 | locus YDR388W, active compounds read low 0.993 | locus YDR392W, strain spt3, active compounds read low 0.934 | locus YDR502C, strain sam2, active compounds read low 0.998 | locus YEL003W, strain gim4, active compounds read low 0.997 | locus YEL037C, strain rad23, active compounds read low 1.02 | locus YEL061C, strain CIN8 (second series), active compounds read low 0.988 | locus YEL061C, strain CIN8, active compounds read low 1.01 | locus YER015W, strain faa2, active compounds read low 0.984 | locus YER016W, strain bim1, active compounds read low 0.989 | locus YER110C, active compounds read low 0.985 | locus YER111C, strain swi4, active compounds read low 0.989 | locus YER155C, strain BEM2 (second series), active compounds read low 0.979 | locus YER155C, strain BEM2, active compounds read low 1.01 | locus YER167W, strain BCK2, active compounds read low 1.03 | locus YFR010W, strain ubp6, active compounds read low 0.983 | locus YGL078C, strain dbp3, active compounds read low 1 | locus YGL086W, strain mad1, active compounds read low 0.988 | locus YGL167C, strain pmr1, active compounds read low 0.985 | locus YGL173C, strain kem1, active compounds read low 0.998 | locus YGL227W, strain vid30, active compounds read low 0.983 | locus YGL240W, strain doc1, active compounds read low 0.96 | locus YGL248W, strain PDE1, active compounds read low 1.01 | locus YGL253W, strain hxk2, active compounds read low 1.01 | locus YGR078C, strain PAC10, active compounds read low 0.991 | locus YGR135W, strain pre9, active compounds read low 0.993 | locus YGR229C, strain SMI1, active compounds read low 1.02 | locus YGR252W, strain gcn5, active compounds read low 1.04 | locus YHR013C, strain ard1, active compounds read low 0.989 | locus YHR027C, strain rpn1, active compounds read low 0.985 | locus YHR030C, strain SLT2, active compounds read low 1.01 | locus YHR079C, strain IRE1 (second series), active compounds read low 0.986 | locus YHR079C, strain IRE1, active compounds read low 1.02 | locus YHR094C, strain hxt1, active compounds read low 0.988 | locus YHR129C, strain ARP1, active compounds read low 1.01 | locus YHR142W, strain chs7, active compounds read low 1.01 | locus YHR200W, strain rpn10, active compounds read low 0.994 | locus YIL066C, strain RNR3, active compounds read low 1.01 | locus YIL073C, strain SPO22, active compounds read low 1.03 | locus YIL125W, strain kgd1, active compounds read low 0.995 | locus YIR030C, strain dcg1, active compounds read low 0.987 | locus YJL092W, strain hpr5, active compounds read low 0.99 | locus YJL095W, strain BCK1 (second series), active compounds read low 0.991 | locus YJL095W, strain BCK1, active compounds read low 1 and 1.01 | locus YJL115W, strain asf1, active compounds read low 0.992 | locus YJL129C, strain trk1, active compounds read low 0.993 | locus YJL134W, strain LCB3, active compounds read low 1.01 | locus YJL154C, strain vps35, active compounds read low 0.993 | locus YJL164C, strain tpk1, active compounds read low 0.994 | locus YJL166W, strain qcr8, active compounds read low 0.988 | locus YJL168C, strain set2, active compounds read low 0.99 | locus YJL187C, strain SWE1 (second series), active compounds read low 0.996 | locus YJL187C, strain SWE1, active compounds read low 0.983 | locus YJR043C, strain POL32, active compounds read low 0.975 | locus YJR066W, strain TOR1, active compounds read low 0.983
